Hit rate of the full screen: of about 360,000 compounds, about 11,000 (3.1%) were called active. Entries that show only a call come without a potency. Inconclusive results (about 4%) are left out. Calls come from the whole dose curve; as a rule, active = well fitted inhibition curve with a large enough effect; inconclusive = small, poorly fitted or top-dose-only effect; inactive = no such curve, though single readings can be large or run the other way. The full list was thinned out, with actives kept by preference.
Biological target: Schistosoma mansoni thioredoxin glutathione reductase (TGR) (UniProt Q962Y6)
Assay: qHTS Assay for the Inhibitors of Schistosoma Mansoni Peroxiredoxins; note: nearly all actives have a fitted effect of over 60% in size
Settings: purified TGR, DTNB reduction, TNB absorbance 405 nm; series mostly up to 114 µM
How it was run: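 TGR 20 nM + NADPH 100 uM (dispensed conc.), cpd preinc 15 min RT; start with NADPH (500 uM addition) then DTNB (15 mM addition). Kinetic TNB absorbance, 405 nm filter. Four-parameter Hill fit across titration.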
Potency is the fitted concentration of half-maximal effect.

Row | Compound | Potency
1 | Cc1ccc(SCC(=O)Nc2ccc3oc(-c4ccccc4F)nc3c2)cc1 | inactive
2 | CN1CCN(c2oc(-c3ccc(COc4ccc(Cl)cc4)o3)nc2C#N)CC1 | inactive
3 | Cc1cccn2c(=O)c(C(=O)NC(C)c3ccccc3)cnc12 (centres undefined) | inactive
4 | OCc1cnc(SCc2ccc(F)cc2)n1Cc1ccc(F)cc1 | inactive
5 | COc1ccc(NC(=O)c2sc3nc(-c4cc5cccc(OC)c5oc4=O)[nH]c(=O)c3c2C)cc1 | inactive
6 | Cc1ccc(C2=C/C(=C\c3cccnc3)C(=O)O2)cc1 | inactive
7 | COC(=O)CC1Oc2ccccc2-n2cc(-c3ccccc3)nc21 (centres undefined) | inactive
8 | CC1=Nc2cc(C(=O)N3CCC(C)CC3)ccc2Sc2ccc(Cl)cc21 | inactive
9 | COc1ccccc1NC(=O)/C=C/C(N)=O | 2.82 µM (active)
10 | CCOc1ccc(NC(=O)CCC(=O)N2CC(C)Oc3ccc(C)cc32)cc1 (centres undefined) | inactive
11 | COC(=O)c1ccccc1NC(=S)NC(=O)c1ccccc1F | 22.4 µM (active)
12 | Cc1cc(C(=O)Nc2cccc(C(F)(F)F)c2)c2c(C)nn(-c3cccc(F)c3)c2n1 | inactive
13 | COc1ccc(OC)c(NC(=O)/C=C/c2ccc(C)o2)c1 | 50.1 µM (active)
14 | COc1ccc(CCNC(=O)C(Sc2ccccn2)c2ccccc2)cc1OC (centres undefined) | inactive
15 | Cc1ccc(C(=O)N/C(=C/C=C/c2ccccc2)C(=O)NCc2ccco2)cc1 | inactive
16 | O=C(NCc1cccs1)c1ccc(CS(=O)Cc2ccccc2Cl)o1 (centres undefined) | inactive
17 | O=S(=O)(c1ccccc1)c1nc(Cc2ccccc2)oc1N1CCOCC1 | 2 µM (active)
18 | CCN(CC)S(=O)(=O)c1ccc2c(c1)nc(CN(C)C(=O)Nc1ccc(Cl)cc1)n2C | inactive
19 | CC(C)(C)Nc1c(-c2cccs2)nc2ccccn12 | 50.1 µM (active)
20 | O=S(=O)(NCC(c1ccco1)N1CCOCC1)c1cc(F)ccc1F (centres undefined) | inactive
21 | CCc1ccccc1NC(=O)CSc1nnc(-c2ccccc2)c(-c2ccccc2)n1 | inactive
22 | CCc1ccc(NC(=O)CN2C(=O)C(c3ccccc3)=NC23CCCCCC3)cc1 | inactive
23 | COc1c(Cl)cc(C(=O)N(Cc2ccccc2F)C2CCS(=O)(=O)C2)cc1Cl (centres undefined) | inactive
24 | CCC1(CC)Cc2ccccc2-c2nc(CCl)[nH]c(=O)c21 | 3.16 µM (active)
25 | CN(Cc1ccccc1)C(=O)CCS(=O)(=O)c1cc(Br)cc2c1N(C(=O)C1CC1)CC2 | inactive

Row | Compound | Potency
26 | CCOc1ccc(N(CC(=O)Nc2cccc(OC)c2)S(C)(=O)=O)cc1 | inactive
27 | CCOc1ccc(S(=O)(=O)N(CC(=O)NCCSCc2ccc(C)cc2)c2ccccc2)cc1 | inactive
28 | O=[N+]([O-])c1ccc(C=Nc2ccc(Cl)cc2Cl)s1 | 25.1 µM (active)
29 | COC(=O)c1ccc(NC(=O)c2cc(S(=O)(=O)N3CCC(C)CC3)cn2C)cc1 | inactive
30 | Cc1cc(C)n2nc(SCC(N)=O)nc2n1 | inactive
31 | Cc1nn(C(C)C(=O)Nc2ccc(C(C)C)cc2)c(=O)c2c1sc1ccccc12 (centres undefined) | inactive
32 | Nc1ccccc1SC(C[N+](=O)[O-])c1ccccc1 (centres undefined) | 17.8 µM (active)
33 | Oc1c(Br)cc(/C=N/NC(=S)NCC2CCCO2)cc1Br (centres undefined) | 2.51 µM (active)
34 | Cc1cccc(NC(=O)COC(=O)CCc2ccccc2)c1C | inactive
35 | CCN(CC)C(=O)CSc1nc2cc3c(cc2c(=O)n1CCCC(=O)NCc1ccc2c(c1)OCO2)OCO3 | inactive
36 | O=C(NCC(c1ccc(Cl)cc1)N1CCOCC1)c1ccccc1F (centres undefined) | inactive
37 | CCOC(=O)C(=O)Nc1nc(-c2ccccc2)c(CC)s1 | inactive
38 | Cn1sc(=O)c2cc(S(=O)(=O)NC3CC3)ccc21 | 1.58 µM (active)
39 | COc1ccccc1NC(=O)CCN1CCN(c2ccc(Cl)cc2)CC1 | inactive
40 | S=C(NCC1CCCO1)N1CCN(c2ccc(Cl)c(Cl)c2)CC1 (centres undefined) | inactive
41 | Cc1ccc(NC(=O)CN2c3ccccc3S(=O)(=O)c3ccccc32)cc1F | inactive
42 | COc1ccc(Cl)cc1NC(=O)Cn1nc(-c2ccc(C)cc2)n(C)c1=S | inactive
43 | Cc1cc(C)nc(S/C=C/C(=O)c2ccccc2)n1 | 1.12 µM (active)
44 | CCOc1ccccc1NC(=O)Cn1c(=O)n(-c2cccc(C)c2)c(=O)c2c1c1cc(OC)ccc1n2C | inactive
45 | CNC(=O)c1ccc(-c2nc(CN3CCc4ccccc43)c(C)o2)cc1 | inactive
46 | NC1=NC(c2cc(F)cc(F)c2)n2c(nc3ccccc32)N1 (centres undefined) | inactive
47 | Cc1cnc(C(=O)Oc2cccc(Cl)c2Cl)cn1 | 22.4 µM (active)
48 | Cc1cc(C)c(NC(=O)Cn2c(SCC(=O)NCc3ccccc3)nc3ccccc32)c(C)c1 | inactive
49 | Cc1cccc(NC(=O)CN2CCCN(S(=O)(=O)c3ccc(Br)s3)CC2)c1 | 25.1 µM (active)
50 | COc1ccc(NC(=O)CSc2nnc(-c3nnn(-c4ccc(F)cc4)c3C)o2)cc1 | inactive

Row | Compound | Potency
51 | CCOc1ccc(NC(=O)c2cc(S(=O)(=O)N3CCCC3)c[nH]2)cc1 | inactive
52 | COc1ccccc1NC(=O)Cn1cnc2ccc(S(=O)(=O)N3CCC(C)CC3)cc2c1=O | inactive
53 | NC(=O)CSc1oc(-c2cccs2)nc1S(=O)(=O)c1ccccc1 | inactive
54 | COc1ccc2oc(=N)c(C(=O)Nc3ccc(Br)cc3)cc2c1 | inactive
55 | COc1cc2nc(SCC(=O)Nc3ccccc3F)n3nc(-c4ccccc4)nc3c2cc1OC | inactive
56 | COc1ccc(NC(=O)CSc2nc3ccccc3n2CC(=O)N2CCCCC2C)cc1 (centres undefined) | inactive
57 | COc1ccc(S(=O)(=O)NCC(c2ccc(N(C)C)cc2)N2CCCC2)cc1 (centres undefined) | inactive
58 | Cc1ccccc1NC(=O)Cn1c(=O)n(CCCCC(=O)NCc2ccccc2Cl)c(=O)c2ccccc21 | inactive
59 | CCOC(=O)c1c(C)[nH]c(CCC(=O)NCCCN2CCN(c3cc(C)ccc3C)CC2)c1C | inactive
60 | CCCNC(=S)N1CCC(NC(=O)c2ccc(OC)cc2)CC1 | inactive
61 | CCOc1ccc(-c2nonc2NC(=O)c2oc3ccc(CC)cc3c2C)cc1 | inactive
62 | O=C(CSc1oc(-c2ccco2)nc1S(=O)(=O)c1ccccc1)c1ccc(Cl)cc1 | inactive
63 | COc1cc(OC)c(C2C=C(C(=O)O)Nc3ncnn32)cc1OC (centres undefined) | inactive
64 | CCOc1ccc(C(=O)N2CCN(CCc3ccccn3)CC2)cc1 | inactive
65 | Cc1ccc(OCc2nnc(SC3CCc4ccccc4C3=O)n2C)cc1 (centres undefined) | 17.8 µM (active)
66 | Cc1ccc(CNC(=O)C2CCCN2S(=O)(=O)c2ccc3c(c2)C(C)(C)C(=O)N3C)cc1 (centres undefined) | inactive
67 | CC(=O)Oc1cccc(N2C(=O)CC(Nc3ccc(N4CCOCC4)cc3)C2=O)c1 (centres undefined) | 22.4 µM (active)
68 | Cc1ccccc1Nc1nn2c(=O)c3ccc(C(=O)NCCc4ccc(Cl)cc4)cc3nc2s1 | inactive
69 | COc1ccc(OCCCn2cccc2/C=C2/C(=N)N3OC(C)=CC3=NC2=O)cc1 | inactive
70 | COc1ccc(-c2noc(-c3ccc(N4CCN(c5ccccc5)CC4)c([N+](=O)[O-])c3)n2)cc1OC | inactive
71 | COc1ccc2c(c1)C=C(C(=O)NCc1cc(Br)ccc1OC)CO2 | inactive
72 | COc1ccccc1N1CCN(CCCNC(=O)c2cnn(-c3ccccc3Cl)c2C2CCN(C(=O)OC(C)(C)C)CC2)CC1 | inactive
73 | Cc1ccc(S(=O)(=O)c2cn(Cc3ccccc3)c3cc(N4CCCC4)c(F)cc3c2=O)c(C)c1 | inactive
74 | CCOC(=O)c1c(-c2ccccc2)oc2cc(Br)c(O)c(C=O)c12 | 15.8 µM (active)
75 | COc1ccc(CN(C)C(=O)Cc2c[nH]c3ccccc23)c(OC)c1OC | inactive

Row | Compound | Potency
76 | CCCCCn1c(CCNC(=O)c2ccc(F)cc2)nc2ccccc21 | inactive
77 | Cc1ccc(C)c(N2CCN(C(=O)CCc3c(C)nc4c(c3C)c(=O)n(C)c(=O)n4C)CC2)c1 | inactive
78 | Cc1cc(NC(=O)CCS(=O)(=O)c2ccc(F)cc2)no1 | 17.8 µM (active)
79 | CCS(=O)(=O)Nc1ccc(C2=NN(S(=O)(=O)c3ccc(F)cc3)C(c3ccco3)C2)cc1 (centres undefined) | 44.7 µM (active)
80 | COc1cccc2c1cc1c(=O)n(CC(=O)N3CCN(c4ccccc4)CC3)nc(C)n12 | inactive
81 | CC1=NC2(CCCc3c2no[n+]3[O-])N(O)C1(C)C (centres undefined) | 44.7 µM (active)
82 | Cc1cc(SCc2c(F)cccc2Cl)nc(=O)[nH]1 | inactive
83 | Cc1ccc(S(=O)(=O)NCCC(=O)Nc2ccc(C)c(Cl)c2)cc1C | inactive
84 | O=C(c1cn2ccccc2n1)N1CCc2c([nH]c3ccccc23)C1c1ccccn1 (centres undefined) | inactive
85 | CCC(=NCCCO)c1c(O)n(-c2ccc(OC)cc2)c(=O)[nH]c1=O | inactive
86 | O=C(CCc1cn(Cc2ccc(F)cc2)c2ccccc12)NC1CCCCC1 | inactive
87 | CCN1C(=O)[C@@H]2[C@@H](c3ccc(-c4cccc(Cl)c4)cc3)N3CCC[C@@]3(C(=O)OC)[C@@H]2C1=O | 22.4 µM (active)
88 | Cc1cc(F)ccc1NC1(c2ccccc2)C(=O)c2ccccc2C1=O | inactive
89 | Cc1ccc2c(c1)N(C(=O)CCC(=O)NCc1ccccc1F)CC(C)O2 (centres undefined) | inactive
90 | CCOc1ccc2nc(N3CCC(C(=O)Nc4cc(C)ccc4C)CC3)sc2c1 | inactive
91 | Cn1cc(S(=O)(=O)N2CCC(Cc3ccccc3)CC2)c(=O)n(C)c1=O | inactive
92 | CCOC(=O)C1CCN(c2ncnc3c2c(-c2ccccc2)cn3-c2cccc(C)c2)CC1 | inactive
93 | COc1cccc(NC(=O)CCNS(=O)(=O)c2ccc3c(c2)oc(=O)n3C)c1 | inactive
94 | Cc1nn(CC(=O)O)c(=O)c2cc3cc(F)ccc3n12 | inactive
95 | COc1ccc(S(=O)(=O)NCc2cccn2Cc2cccc(C)c2)cc1 | inactive
96 | O=C(NNS(=O)(=O)Cc1ccccc1)c1ccc([N+](=O)[O-])cc1 | inactive
97 | COc1cc(C(=O)Nc2ccc(-n3c(C)nc4ccccc4c3=O)cc2)cc(OC)c1OC | inactive
98 | C=CCn1c(CNC(=O)c2ccco2)nnc1SCC(=O)c1ccc(OC)cc1 | inactive
99 | COc1ccc(NC(=O)COc2ccc(C(=O)OCC(=O)N(C)C3CCS(=O)(=O)C3)cc2OC)cc1 (centres undefined) | inactive

Source: PubChem BioAssay AID485364 (National Center for Advancing Translational Sciences (NCATS), 2010)
